Unmarked numbers belong to inactive results. Some of the results follow. Active and inactive are the calls of the source. Rule as the data show it, unless noted: active = inhibition above about 44%; inactive = the rest.

Experiment [1] addresses Nuclear receptor subfamily 5 group A member 2 (Homo sapiens) (UniProt O00482). Put plainly: LRH-1 (NR5A2) inverse agonists, retest, confirmation, cell-based, luminescence (AID 651613; in the data active = inhibition above about 42%;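 also: HEK293T cells co-transfected with LRH-1 and StAR promoter luciferase reporter; 0% = vehicle wells and 100% = parental cells lacking receptor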). As to conditions: cell-based LRH-1 luciferase reporter, inverse agonism; at 3.6 µM; hits give high values. A general note: In a reporter assay the amount or activity of a reporter protein is the signal.

Experiment [2] has as its target Steroidogenic factor 1 (Homo sapiens) (UniProt Q13285). Put plainly: SF1 (NR5A1) inverse agonists, counter-screen for LRH-1 inverse agonist project, cell-based, luminescence, high throughput (AID 651614).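 Also: cells cotransfected with StAR promoter reporter and SF1 expression vector; 0% = vehicle on cells with receptor and 100% = vehicle on cells lacking receptor.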 As to conditions: cell-based SF1 luciferase reporter, at 3.6 µM, hits give high values. In general terms: A counterscreen serves to expose hits that act by an unwanted route or on another target.

Experiment [3] in a line: VP16 transactivation reporter inhibitors, counter-screen for LRH-1 inverse agonist project, cell-based, luminescence, high throughput (AID 651615; in the data active = inhibition above about 33%). As to conditions: Gal4-VP16 luciferase reporter cells, at 3.6 µM, hits give high values.
A short description of experiment [4]: StAR promoter reporter inhibitors, counter-screen for LRH-1 inverse agonist project, cell-based, luminescence, high throughput (AID 651611; in the data active = inhibition above about 28%). As to conditions: StAR promoter luciferase reporter counterscreen, at 3.6 µM, hits give high values.
In experiment [5] the test system is transactivating tegument protein VP16 (Human herpesvirus 1). The experiment is described as follows: VP16 transactivation reporter inhibitors, counter-screen for SRC2 inhibitor project, cell-based, luminescence, single concentration (AID 652007; in the data active = inhibition above about 36%). As to conditions: cell-based VP16 transactivation luciferase reporter, at 8.9 µM, hits give high values.
The target of experiment [6] is Nuclear receptor coactivator 2 (Homo sapiens) (UniProt Q15596). The experiment is described as follows: SRC2 coactivator transcriptional activity inhibitors, confirmation, cell-based, luminescence, HEK293, triplicate (AID 652008;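 active = mean inhibition above 46.5%, the solvent-only control mean plus 3 SD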;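 also: 0% = DMSO-treated cells and 100% = Gossypol at 36 µM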). As to conditions: HEK293 GAL4-SRC2 luciferase reporter, at 8.9 µM, hits give high values.
Experiment [7] is described as follows: growth loss of phage-infected RecBCD+ E. coli, confirmation, RecBCD inhibitor project, absorbance, E. coli V66, T4 gene 2 phage (AID 651982;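 active = mean inhibition over triplicates exceeding the hit threshold derived in the original primary screen, cut at about 11% in these data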). As to conditions: E. coli V66 + T4 2- phage, growth OD; at 11.9 µM; hits give high values.
A short description of experiment [8]: E. coli viability inhibition, counter-screen for RecBCD inhibitor project, absorbance, high throughput (AID 651983; in the data active = inhibition above about 20%;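 also: E. coli strain V66 grown with compound alone and no phage infection; 0% = bacteria with DMSO vehicle only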). As to conditions: absorbance (OD) growth, at 11.9 µM, hits give high values.
A short description of experiment [9]: growth loss of phage-infected AddAB-carrying E. coli, confirmation, counter-screen for RecBCD inhibitor project, absorbance, E. coli V3065, T4 phage (AID 651984;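 active = mean inhibition above the solvent-only control wells' mean plus 3 SD, cut at about 22% in these data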;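 also: higher means less bacterial growth from phage killing when AddAB is blocked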). As to conditions: E. coli expressing H. pylori AddAB + T4 phage, OD growth; at 11.9 µM; hits give high values; gene 2 mutant T4, recBCD-deleted host.
Experiment [10] is described as follows: Gal4-VP16 luciferase reporter inhibitors, counter-screen for COUP-TFII antagonist project, cell-based, luminescence, HEK293 (AID 687007; in the data active = inhibition above about 13%). As to conditions: at 8.5 µM, hits give high values.
The target of experiment [11] is COUP transcription factor 2 (Homo sapiens) (UniProt P24468). Put plainly: NR2F2 transcriptional activity inhibitors, confirmation, cell-based, luciferase reporter, HEK293, triplicate (AID 687008;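 active = mean inhibition over three repeats above a set limit taken from the earlier primary screen, cut at about 38% in these data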;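 also: 100% = cells given the luciferase reporter alone without the COUP-TF2 vector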). As to conditions: HEK293 NGFI-A luciferase reporter, luminescence; at 8.5 µM; hits give high values.
COUP transcription factor 2 (Homo sapiens), sequence (P24468 whole entry, looked up): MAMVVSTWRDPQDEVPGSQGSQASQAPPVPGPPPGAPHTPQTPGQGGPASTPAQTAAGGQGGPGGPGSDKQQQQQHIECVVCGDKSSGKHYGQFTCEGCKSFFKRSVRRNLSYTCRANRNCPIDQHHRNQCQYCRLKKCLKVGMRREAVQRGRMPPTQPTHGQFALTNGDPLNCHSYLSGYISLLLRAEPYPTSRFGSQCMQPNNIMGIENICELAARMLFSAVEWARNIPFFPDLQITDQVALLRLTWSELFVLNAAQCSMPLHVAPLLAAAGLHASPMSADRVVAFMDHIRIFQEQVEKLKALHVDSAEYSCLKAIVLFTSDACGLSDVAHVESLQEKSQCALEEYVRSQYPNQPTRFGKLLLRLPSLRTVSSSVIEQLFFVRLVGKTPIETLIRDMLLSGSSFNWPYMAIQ

Nuclear receptor coactivator 2 (Homo sapiens), sequence (Q15596 whole entry, looked up, the tested form may be a part): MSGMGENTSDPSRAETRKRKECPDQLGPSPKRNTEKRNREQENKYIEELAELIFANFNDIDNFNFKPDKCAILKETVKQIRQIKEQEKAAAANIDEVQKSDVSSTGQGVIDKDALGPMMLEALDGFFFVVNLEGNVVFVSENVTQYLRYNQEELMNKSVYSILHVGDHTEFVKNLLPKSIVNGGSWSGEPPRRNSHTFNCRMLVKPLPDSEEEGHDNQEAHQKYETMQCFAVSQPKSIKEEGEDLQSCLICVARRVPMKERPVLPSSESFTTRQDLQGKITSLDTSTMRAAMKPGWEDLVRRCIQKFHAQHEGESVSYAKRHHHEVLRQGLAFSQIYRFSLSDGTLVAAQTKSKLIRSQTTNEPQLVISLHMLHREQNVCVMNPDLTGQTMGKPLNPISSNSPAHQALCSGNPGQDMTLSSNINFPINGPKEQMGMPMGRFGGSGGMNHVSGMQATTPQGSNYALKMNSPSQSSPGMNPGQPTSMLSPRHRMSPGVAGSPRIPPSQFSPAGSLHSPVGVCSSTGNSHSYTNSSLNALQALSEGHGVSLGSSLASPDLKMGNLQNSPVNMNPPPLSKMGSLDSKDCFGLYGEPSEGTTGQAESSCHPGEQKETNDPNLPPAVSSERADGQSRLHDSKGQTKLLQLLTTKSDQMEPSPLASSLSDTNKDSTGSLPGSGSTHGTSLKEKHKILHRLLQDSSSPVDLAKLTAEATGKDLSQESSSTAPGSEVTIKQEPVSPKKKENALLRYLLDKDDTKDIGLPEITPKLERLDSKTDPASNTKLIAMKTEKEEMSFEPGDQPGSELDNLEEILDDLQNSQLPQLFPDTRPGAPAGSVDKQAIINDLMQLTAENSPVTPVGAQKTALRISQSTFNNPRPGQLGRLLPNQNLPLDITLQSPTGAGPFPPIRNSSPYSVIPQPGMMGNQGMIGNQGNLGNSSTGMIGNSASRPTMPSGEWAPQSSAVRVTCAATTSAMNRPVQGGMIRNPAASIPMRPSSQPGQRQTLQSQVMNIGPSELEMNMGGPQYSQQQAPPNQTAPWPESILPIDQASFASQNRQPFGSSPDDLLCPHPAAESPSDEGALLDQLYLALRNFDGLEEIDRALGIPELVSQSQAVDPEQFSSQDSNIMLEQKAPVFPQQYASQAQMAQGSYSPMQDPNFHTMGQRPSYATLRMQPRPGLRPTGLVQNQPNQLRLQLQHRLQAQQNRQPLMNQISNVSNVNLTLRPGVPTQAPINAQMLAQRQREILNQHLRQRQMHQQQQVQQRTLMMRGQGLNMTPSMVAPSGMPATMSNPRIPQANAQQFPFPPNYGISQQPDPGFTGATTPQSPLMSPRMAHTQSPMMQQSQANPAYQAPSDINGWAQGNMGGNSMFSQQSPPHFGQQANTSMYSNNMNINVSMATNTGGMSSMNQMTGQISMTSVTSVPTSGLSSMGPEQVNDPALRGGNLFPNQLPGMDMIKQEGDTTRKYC
Steroidogenic factor 1 (Homo sapiens), sequence (Q13285 whole entry, looked up): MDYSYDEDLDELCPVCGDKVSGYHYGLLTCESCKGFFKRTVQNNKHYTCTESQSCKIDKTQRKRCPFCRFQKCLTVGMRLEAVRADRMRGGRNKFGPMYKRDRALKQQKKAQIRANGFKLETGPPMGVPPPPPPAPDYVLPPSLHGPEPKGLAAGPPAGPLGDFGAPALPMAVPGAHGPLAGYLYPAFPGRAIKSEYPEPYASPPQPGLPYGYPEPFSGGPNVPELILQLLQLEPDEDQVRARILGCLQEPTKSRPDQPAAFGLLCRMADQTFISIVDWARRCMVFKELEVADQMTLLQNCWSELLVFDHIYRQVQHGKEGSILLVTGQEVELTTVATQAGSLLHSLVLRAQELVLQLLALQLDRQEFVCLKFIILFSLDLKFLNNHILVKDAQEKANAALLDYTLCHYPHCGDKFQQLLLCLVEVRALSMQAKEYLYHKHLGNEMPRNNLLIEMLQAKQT
Nuclear receptor subfamily 5 group A member 2 (Homo sapiens), sequence (O00482 whole entry, looked up): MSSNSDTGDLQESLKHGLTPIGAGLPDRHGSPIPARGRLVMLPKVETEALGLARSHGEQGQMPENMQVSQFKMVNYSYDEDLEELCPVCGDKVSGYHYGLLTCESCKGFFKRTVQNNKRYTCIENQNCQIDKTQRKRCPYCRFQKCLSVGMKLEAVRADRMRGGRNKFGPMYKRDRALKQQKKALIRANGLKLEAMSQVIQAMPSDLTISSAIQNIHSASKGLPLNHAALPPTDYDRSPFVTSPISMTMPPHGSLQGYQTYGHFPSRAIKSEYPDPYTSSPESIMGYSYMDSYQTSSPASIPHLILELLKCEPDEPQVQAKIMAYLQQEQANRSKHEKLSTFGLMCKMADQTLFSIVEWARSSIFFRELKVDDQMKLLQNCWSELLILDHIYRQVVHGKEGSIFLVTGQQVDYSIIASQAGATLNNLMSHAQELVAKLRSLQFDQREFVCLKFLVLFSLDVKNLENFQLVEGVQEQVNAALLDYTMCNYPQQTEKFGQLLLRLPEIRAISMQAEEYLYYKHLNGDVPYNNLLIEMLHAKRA

As to `Cn1cc(C(=O)c2ccc(Cl)cc2)cc1-c1nc2ccccc2n1C`, the figures for the inhibition in [1] and in experiment [2] were 51.9% (active) and 49.8% (active), respectively.

As for `CN(C)c1ccc2nc3ccc(=[N+](C)C)cc-3sc2c1`, the values for the inhibition in [1], in experiment [2] and in [3] were 59.9% (active), 66.7% (active) and 52.9% (active), respectively.

Consider `c1ccc2c(c1)CCN(c1ncnc3c1[nH]c1ccccc13)C2`, for which the inhibition in [4] was 25.5%; in [1], 68.5% (active); in [2], 69.5% (active); in experiment [3], 58.2% (active); in experiment [5], 25.4%; in [6], 40.2%.

For the molecule `C=CCNC(=O)CSc1nc2sc(C)c(C)c2c(=O)[nH]1`, the inhibition in experiment [7] was -1.59%; in experiment [8] it was -0.91%; in [9], -2.04%.

As to `C=CCn1c(=O)c(C(=O)NCc2ccc3c(c2)OCO3)c(O)c2ccccc21`, the figures for the inhibition in [7], in [8] and in experiment [9] were 4.97%, 6.78% and 6.71%, respectively.

In the case of `CNC(=O)c1cc(Oc2ccc(NC(=O)Nc3ccc(Cl)c(C(F)(F)F)c3)cc2)ccn1`, the inhibition in experiment [1] was 63.7% (active); in [2] it was 69% (active); in experiment [5], 29.9%; in experiment [6], 58.7% (active).

On to `CCC(C(=O)NCc1ccccc1)n1c(CSCCOc2ccccc2)nc2ccccc21` (configuration not stated), for which the inhibition in experiment [4] is 21.1%; in experiment [1], 21.6%; in experiment [2], 25.1%; in experiment [3] it was 29%; in experiment [5] it was 19.5%; in experiment [6], 78.3% (active).

Regarding `O=C(Nc1ccc(Br)cn1)C1CCN(S(=O)(=O)c2cccs2)CC1`, the inhibition in [4] is 13.5%; in experiment [1], 48.4% (active); in experiment [2] it was 50.2% (active); in [3], 45.3% (active); in experiment [10], 13.1% (active); in experiment [11], 48.2% (active).

Take `COc1ccc(-c2nc3c([nH]2)c(=O)n(C)c(=O)n3C)c(OC)c1`: the inhibition in experiment [1] was 24.5%; in experiment [2], 12.7%.

For `O=C1/C(=C\c2ccccc2)CN(C(=O)CCN2CCCCC2)C/C1=C/c1ccccc1`, the inhibition in experiment [4] is 56.7% (active); in [1], 84.7% (active); in experiment [2], 84.8% (active); in experiment [3] it was 73.7% (active); in experiment [5], 85.7% (active); in experiment [6], -4.61%.

Take `CC(=O)c1c(C)[nH]c(C(=O)COc2cc(C)ccc2C(C)C)c1C`: the inhibition in experiment [4] was 21.1%; in experiment [1], 53.5% (active); in experiment [2] it was 71% (active); in experiment [3], 50.3% (active); in experiment [5], 17.3%; in experiment [6], 43%.

On to `Cc1ccc(NC(=O)C2=C(c3ccccc3)S(=O)(=O)CCS2(=O)=O)cc1`, for which the inhibition in experiment [4] was 11%; in [1], -4.23%; in experiment [2], 30.3%; in [3] it was 48.5% (active); in experiment [5], 92.8% (active); in experiment [6] it was 96.9% (active).

As for `CCc1cc(-c2nnn(CCC3COCCO3)c2CC)ccc1-c1cn(Cc2ccc3ccccc3c2)nn1` (configuration not stated), the inhibition was 0.97% in experiment [4]; 34.7% in [1]; 42.3% in experiment [2]; 39.4% (active) in experiment [3]; -21.8% in experiment [10]; 42% (active) in [11].

For `O=C(CCl)Nc1cc2[nH]c(=O)[nH]c2cc1Br`, the inhibition was 71.3% (active) in [4]; 78.6% (active) in experiment [1]; 79.1% (active) in [2]; 2.89% in experiment [3]; 76.5% (active) in experiment [5]; 74.7% (active) in experiment [6].

For `CCN1CCN(c2nc(Nc3cc(OC)ccc3OC)nc(Nc3cc(OC)ccc3OC)n2)CC1`, the inhibition in experiment [7] was -0.69%; in [8] it was -0.86%; in [9], -2.43%.

For the molecule `COc1cccc(N2CCN(CC(=O)Nc3ccc(-n4cnnn4)cc3)CC2)c1`, the inhibition in experiment [2] is 48.9% (active).

With `CN(C)C(=O)c1cccc(COc2ccc(N3C(N)=NC(N)=NC3(C)C)cc2Cl)c1`, the figures for the inhibition in experiment [1] and in experiment [2] were 42.1% (active) and 39.9%, respectively.

`COc1cccc(C(O)c2ncc(-c3ccc4ccccc4c3)[nH]2)c1` (configuration not stated): the inhibition in [7] is 7.6%; in experiment [8], 10.9%; in [9], 13.4%.

With `Cc1ccc(-c2cnc(C(O)c3cc(Cl)cc(Cl)c3)[nH]2)cc1` (configuration not stated), the inhibition in experiment [7] was 12.2% (active); in [8], 16.9%; in [9], 16.9%.

As usually defined, the inhibition is the change of the read-out against control, counted positive when it falls.

The record behind these values is PubChem BioAssay.
